Test results: the OligoGym collection

Biological target: ZBTB9
Assay: pooled miR-30 sensor sort-seq; sequence = guide strand
Settings: shRNA
Also: reference of the scale not given here.

| Sequence | sensor-assay potency score (higher = more potent) |
| --- | --- |
| TAATTCTCTAAGAATTTCTGAG | -0.361 |
| TTAAGCTGTAAATCAAATGTAT | -0.457 |
| TGAGCACTGATCTACTACCTGC | -0.24 |
| TTAATGTAGAAGATTTTGGGGG | -0.261 |
| TAAAACATTTACCACTGTCTTT | -1.1 |
| TAAATAATTGAAAATCTGGTTT | -0.887 |
| TAACACTGCTTTATGAGCCCTA | -0.401 |
| TCGGCTTCAATGACACTCGGTA | -0.397 |
| TTGAGTTTCCACATCTGCCAGG | -0.504 |
| TTTAAGTAACTGCAAGTCCCAC | -0.539 |
| TTTTGCTCTAACTCTTCTCTCA | -0.273 |
| TTTCTGAGCACTGATCTACTAC | -0.637 |

Biological target: ZC3H13
Assay: as above
Settings: shRNA

| Sequence | sensor-assay potency score (higher = more potent) |
| --- | --- |
| TTTCAGGATAGCTACTTCGAGT | -1.23 |
| TTGATCTAACCACTTCTGGTGA | -0.291 |
| TATTCCAACATCATCCTCTTTC | 0.216 |
| TTTTGATCTAACCACTTCTGGT | -0.785 |
| TTCTCGGATCTCTTCTCGCTTT | -0.478 |
| TATAATTGCTGCTATAACCTTT | -0.316 |
| TTGAGGTCGTACAACTTGGCTC | -0.282 |
| TTGTTCTTCATTCTTTCTCTAA | -0.618 |
| TTGGATTCCTATCTTCTCGGAT | 0.12 |
| TTCATTTCTATAGCGCTTCTTT | -0.352 |
| TTGAACTCTCTTTCCTTTCTGG | 0.745 |
| TAGACTTTCTTAGAGAAGGTGA | 0.611 |

Biological target: ZDHHC14
Assay: as above
Settings: shRNA

| Sequence | sensor-assay potency score (higher = more potent) |
| --- | --- |
| TTACAGAAGAACTTGTTTCTTC | 0.472 |
| TTTGCGATATCTATTTGCCTTT | -0.604 |
| TTGGTCGCACATGTCACTCTGT | 0.506 |
| TAGTAGCATAACACATAAGTGC | -0.719 |
| TTACCTCTTTTATTTGACCAGG | -0.803 |
| TTGCAGTCTGGCCACAAGCGTC | -1.44 |
| TTGATGATGACTTCTTTGGTTC | -0.541 |
| TTAGGAATCCTGTTTGCTGTGA | 0.039 |
| TTGGAGCTGATCAAGTAGGTGT | 0.206 |
| TTTGTTGTCTGGTTGGAGCTGA | 0.539 |

Biological target: ZDHHC20
Assay: as above
Settings: shRNA

| Sequence | sensor-assay potency score (higher = more potent) |
| --- | --- |
| TTTCTTGTTGTCTTTCTTGGCT | -0.0932 |
| TTGTTGTCTTTCTTGGCTGAAT | -1.21 |
| TTTTGCACGTGTATCTGTCAGT | -0.551 |
| TTCTTCAGCTCCATTCTCCAGC | -0.419 |
| TTGTTGTTCTATTTTTTCCAAC | -1.28 |
